Most compounds without a hit are left out; they make up all but 18% or so of the library.
TDP1 cell CPT: qHTS for Inhibitors of human tyrosyl-DNA phosphodiesterase 1 (TDP1): qHTS in cells in presence of CPT; chicken DT40 Tdp1-/-;hTDP1 cells + 20 nM CPT, ATP luminescence, 48 h; 12% of 420,000 active; Potency, µM (titrated, usually from 46.2 µM), without a hit: top-dose activity change, negative = growth inhibition, most hits filed as inhibitors; AID 686979, 2013; note: potency is the fitted concentration of half-maximal effect; nearly all actives have a fitted effect of over 55% in size
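Cell growth measured by CellTiter-Glo luminescence after a minimum 48 h, 37 C compound exposure with 20 nM CPT in Tdp1-knockout DT40 cells stably expressing hTDP1, seeded 400/well; qHTS titration format.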
VP16 counter: VP16 counterscreen qHTS for inhibitors of ROR gamma transcriptional activity | AID 2546, 2010 | Potency, µM (titrated, usually from 53.6 µM), for the others: top-dose activity, negative = inhibition, hits mostly inhibitors | 3.5% of 310,000 active | Drosophila S2 Gal4-VP16 UAS-luciferase, luminescence, 20 h;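 note: Gal4-VP16 expression switched on by copper sulfate through the metallothionein promoter; potency is the fitted concentration of half-maximal effect; nearly all actives have a fitted effect of over 50% in size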
IL-1B inflam inh: qHTS for Inhibitors of Inflammasome Signaling: IL-1-beta AlphaLISA Primary Screen; 4.7% of 360,000 active; activity change, % at 57.5 µM; THP-1 LPS/ATP IL-1B secretion, AlphaLISA, 16 h; hits give low values; in the data active = activity change below about -50%; inconclusive = mostly about -30% to -49%
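Secreted IL-1B measured by AlphaLISA bead assay after 16 h compound exposure of THP-1 cells; compounds (final up to 57.5 uM) added 1 h before LPS (250 ng/mL) and ATP (1.25 mM) stimulation; lower signal means less secretion.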
RORgamma inh: qHTS for inhibitors of ROR gamma transcriptional activity; AID 2551, 2010; Drosophila S2 Gal4-RORgamma UAS-luciferase reporter, 20 h; Potency, µM (highest dose often 53.6 µM), for inactives: at the highest dose activity change, negative = inhibition, most hits filed as inhibitors; 5.4% of 310,000 active; Nuclear receptor ROR-gamma (Mus musculus), P51450; note: potency is the fitted concentration of half-maximal effect; nearly all actives have a fitted effect of over 60% in size
Target sequence (P51450 whole entry, looked up, the tested form may be a part): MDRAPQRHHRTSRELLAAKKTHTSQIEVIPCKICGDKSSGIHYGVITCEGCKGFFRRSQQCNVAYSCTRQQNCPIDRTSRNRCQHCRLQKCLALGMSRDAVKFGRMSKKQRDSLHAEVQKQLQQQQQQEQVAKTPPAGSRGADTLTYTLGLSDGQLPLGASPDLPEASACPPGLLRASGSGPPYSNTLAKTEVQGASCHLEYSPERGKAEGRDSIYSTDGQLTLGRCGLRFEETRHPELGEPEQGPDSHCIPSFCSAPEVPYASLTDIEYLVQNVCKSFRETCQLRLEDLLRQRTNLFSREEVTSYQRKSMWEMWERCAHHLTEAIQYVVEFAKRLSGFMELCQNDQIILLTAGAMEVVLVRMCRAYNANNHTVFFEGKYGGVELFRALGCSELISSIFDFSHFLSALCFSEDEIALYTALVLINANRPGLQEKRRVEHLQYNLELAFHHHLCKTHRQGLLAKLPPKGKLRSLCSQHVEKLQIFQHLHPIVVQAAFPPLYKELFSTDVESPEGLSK
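ROR gamma transcriptional activity was tracked as Gal4-UAS luciferase output in stably transfected Drosophila Schneider cells, with compound added 1 hr before 700 uM copper sulfate induction and a 20 hr ambient-temperature incubation.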
TDP1 cell noCPT: qHTS for Inhibitors of human tyrosyl-DNA phosphodiesterase 1 (TDP1): qHTS in cells in absence of CPT | Potency, µM (highest dose often 46.2 µM), inactives show at the highest dose activity change, negative = growth inhibition, actives largely listed as inhibitors | 15% of 420,000 active | DT40 Tdp1-/- hTDP1 cells, no CPT, ATP luminescence, 48 h; note: potency is the fitted concentration of half-maximal effect; nearly all actives have a fitted effect of over 55% in size
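Chicken DT40 Tdp1-/- cells complemented with human TDP1, screened without camptothecin (DMSO vehicle only), 400 cells/well. Compounds pin-transferred, cells incubated at 37 °C for at least 48 hr. Growth read as ATP-dependent luminescence (CellTiter-Glo, 30 min at RT).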
LDHA block: qHTS assay for inhibitors of human lactate dehydrogenase; AID 1347041, 2019; activity change, % (values are at about 110 or 230 µM); 0.15% of 480,000 active; purified LDHA, NADH/diaphorase-resazurin fluorescence; hits give low values; in the data active = activity change below about -30%; inconclusive = mostly about -25% to -30%;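 note: plate controls were DMSO wells for no effect and wells without enzyme for full effect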
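Human LDH5 (2 nM) was incubated with 0.06 mM NADH and 0.2 mM pyruvate for 5 min at room temperature in Tris pH 7.4. Remaining NADH was coupled through diaphorase/resazurin, and resorufin fluorescence was read at 0 and 20 min.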
* marks the source's active call; other numbers are inactive results. Unless noted, calls come from the whole dose curve; as a rule, active = well fitted curve in the direction sought with a large enough effect; inconclusive = small, poorly fitted or top-dose-only effect, or another doubt; inactive = no such curve, though single readings can be large; an effect the other way counts as inactive or inconclusive. Unless noted, % is set by controls: 0 for no effect and ±100 for the full control effect.

Results for CN(c1ccccc1)S(=O)(=O)c1cccc(NC(=O)Cn2cnc3c2c(=O)n(C)c(=O)n3C)c1 ?
TDP1 cell CPT: 23µM*; VP16 counter: -6%; IL-1B inflam inh: 8; RORgamma inh: inconclusive; TDP1 cell noCPT: 16µM*; LDHA block: -7

What do the screens show for `O=C(NC1CCCC1)C1C(c2ccccc2)=Nc2ccccc2N1C(=O)c1ccc(C(F)(F)F)cc1` (stereo not given)?
TDP1 cell CPT: 16%; IL-1B inflam inh: 18; TDP1 cell noCPT: 11%; LDHA block: -5

What do the screens show for `COC(=O)C1=CN(c2ccc(OC)cc2OC)C(N)=C(C#N)C1c1ccccc1F` (stereo not given)?
TDP1 cell CPT: 0.82µM*; IL-1B inflam inh: 64; TDP1 cell noCPT: 0.58µM*; LDHA block: 1

How did COc1cc(OC)c(NC(=O)N2CCc3cc(OC)c(OC)cc3C2CC(=O)O)cc1Cl (stereo not given) do in these assays?
TDP1 cell CPT: 15µM*; TDP1 cell noCPT: 8.2µM*; LDHA block: -2

How did CC(=O)Nc1ccc(-c2sc(Nc3cccc4ccccc34)n[n+]2-c2ccccc2)cc1 do in these assays?
TDP1 cell CPT: inconclusive; VP16 counter: -2%; IL-1B inflam inh: -6; RORgamma inh: -2%; TDP1 cell noCPT: -12%; LDHA block: 3

Results for CS(=O)(=O)N1CCC(C(=O)Nc2ccc(Cl)c(C(F)(F)F)c2)CC1 ?
TDP1 cell CPT: inconclusive; VP16 counter: -30%; IL-1B inflam inh: -11; RORgamma inh: 32%; TDP1 cell noCPT: 23µM*; LDHA block: 1

What do the screens show for `CCn1ccnc1CN(C)Cc1cn(-c2cccc(C)c2)nc1-c1cccc(F)c1`?
TDP1 cell CPT: 16µM*; VP16 counter: 16µM*; IL-1B inflam inh: -62*; RORgamma inh: 1.6µM*; TDP1 cell noCPT: inconclusive; LDHA block: 2

How did Cc1cc2c(cc1C)NC(CC(=O)Nc1cccc(C)c1C)C(=O)N2 (stereo not given) do in these assays?
TDP1 cell CPT: 15µM*; TDP1 cell noCPT: 16µM*; LDHA block: 4

How did COCCn1c(SCc2ccc(Cl)cc2)nc2c1c(=O)[nH]c(=O)n2C do in these assays?
TDP1 cell CPT: 8%; IL-1B inflam inh: 16; TDP1 cell noCPT: inconclusive; LDHA block: -15

What do the screens show for `COc1ccccc1NC(=O)CN1C(=O)COc2ccc(S(=O)(=O)N3CCCCCC3)cc21`?
TDP1 cell CPT: inconclusive; VP16 counter: 1%; IL-1B inflam inh: -8; RORgamma inh: -34%; TDP1 cell noCPT: -11%; LDHA block: 0

How did COc1ccc(NCc2ccco2)cc1 do in these assays?
LDHA block: -2

Results for O=C(CCOc1ccccc1)NO ?
TDP1 cell CPT: 10µM*; TDP1 cell noCPT: 11µM*; LDHA block: 7

Results for COc1ccc(CNC(=O)C[C@H]2C[C@H](C(=O)N3CCCCC3)[C@@]3(C)c4[nH]c5cc(-c6ccco6)ccc5c4CCN3C2=O)cc1OC ?
TDP1 cell CPT: inconclusive; IL-1B inflam inh: 0; TDP1 cell noCPT: 18µM*; LDHA block: -3

How did Cc1ccccc1CN(C)C[C@@H]1OCc2cnnn2CCCC(=O)N([C@@H](C)CO)C[C@H]1C do in these assays?
TDP1 cell CPT: -17%; IL-1B inflam inh: 8; TDP1 cell noCPT: -27%; LDHA block: 2

How did CCN(C(=S)Nc1cc(S(=O)(=O)N(C)C)ccc1C)c1cccc2ccccc12 do in these assays?
LDHA block: 105

Results for O=[N+]([O-])c1ccc2c3n([n+]([O-])c2c1)CCN=C3c1ccc(Cl)cc1 ?
TDP1 cell CPT: 9.2µM*; IL-1B inflam inh: -14; TDP1 cell noCPT: 15µM*; LDHA block: 7

How did O=C(C1=C(O)C(=O)N(CCc2ccccc2)C1c1ccc(Br)cc1)c1cccs1 (stereo not given) do in these assays?
LDHA block: 2
